Test results taken from PubChem BioAssay (EPA / NIEHS).
Calls of active or inactive are those of the source. The calls were made as follows: active = hit-call score of the fitted dose curve at least 0.9, where 1 is the maximum; inactive = score below 0.9.

Experiments:
Settings in all cases: mRNA level, 48 h; actives raise or lower the signal
[1] = read-out: matrix metalloproteinase-3 (MMP3), MMP3 (gene 4314); assay: LTEA_HepaRG_MMP3: Life Technologies and Expression Analysis (LTEA) Assay for matrix metalloproteinase-3 (MMP3) using HepaRG (AID 2283519)
Method in brief: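 Fluidigm-based TaqMan qRT-PCR, normalized to ACTB, GAPDH and POLR2A and fitted bidirectionally versus 0.5% DMSO, measured transcript levels. Treatment: duplicate 48 h exposures of HepaRG cells, ~100,000/well, to eight half-log concentrations topping at 100 uM.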

[2] = read-out: Paternally Expressed 10 (PEG10), PEG10 (gene 23089); assay: LTEA_HepaRG_PEG10: Life Technologies and Expression Analysis (LTEA) Assay for Paternally Expressed 10 (PEG10) using HepaRG (AID 2283520)
Method in brief: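 After 48 h exposure of differentiated HepaRG cells (0.5% DMSO vehicle, eight concentrations up to 100 uM, duplicates), PEG10 mRNA was measured by TaqMan qRT-PCR. Values were normalised to endogenous control genes and analysed bidirectionally against vehicle.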

[3] = read-out: Nuclear factor NF-kappa-B p105 subunit (Homo sapiens) (UniProt P19838); assay: LTEA_HepaRG_NFKB1: Life Technologies and Expression Analysis (LTEA) Assay for Nuclear Factor Kappa B Subunit 1 (NFKB1) using HepaRG (AID 2283521)
Method in brief: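 Differentiated human HepaRG cells in serum-free induction medium with 0.5% DMSO were exposed for 48 h to eight half-log concentrations, top 100 uM, in duplicate. NFKB1 mRNA measured by Fluidigm TaqMan qRT-PCR, normalised to ACTB, GAPDH and POLR2A; bidirectional fit versus DMSO.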

[4] = read-out: Protein phosphatase 2A (PPP2R4), PTPA (gene 5524); assay: LTEA_HepaRG_PPP2R4: Life Technologies and Expression Analysis (LTEA) Assay for Protein phosphatase 2A (PPP2R4) using HepaRG (AID 2283522)
Method in brief: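 Using HepaRG cultures maintained in 0.5% DMSO, chemicals are tested 48 h at up to 100 uM in duplicate. Induction or suppression of PPP2R4 mRNA, measured by qRT-PCR, is fitted bidirectionally against the vehicle baseline.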

[5] = read-out: Phosphatase and tensin (PTEN), PTEN (gene 5728); assay: LTEA_HepaRG_PTEN: Life Technologies and Expression Analysis (LTEA) Assay for Phosphatase and tensin (PTEN) using HepaRG (AID 2283523)
Method in brief: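 Read-out: TaqMan qRT-PCR of PTEN transcript, normalized to three housekeeping genes, fitted in both directions against 0.5% DMSO. Differentiated human HepaRG cultures received chemicals for 48 h, eight-point half-log series topping at 100 uM.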

[6] = read-out: solute carrier (SLC22A1), SLC22A1 (gene 6580); assay: LTEA_HepaRG_SLC22A1: Life Technologies and Expression Analysis (LTEA) Assay for solute carrier (SLC22A1) using HepaRG (AID 2283524)
Method in brief: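 Transcript level of SLC22A1 quantified by qRT-PCR (normalized to three housekeeping genes) after 48 h chemical exposure of HepaRG cells, eight concentrations up to 100 µM, half-log steps, 0.5% DMSO vehicle. Gain or loss relative to DMSO fitted bidirectionally.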

[7] = read-out: Pyruvate Dehydrogenase Kinase 4 (PDK4), PDK4 (gene 5166); assay: LTEA_HepaRG_PDK4: Life Technologies and Expression Analysis (LTEA) Assay for Pyruvate Dehydrogenase Kinase 4 (PDK4) using HepaRG (AID 2283525)
Method in brief: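 Readout is qRT-PCR of PDK4 transcript, normalized to three housekeeping genes, with bidirectional fitting against 0.5% DMSO vehicle. Differentiated HepaRG cells were treated 48 h in serum-free induction medium, duplicate wells, eight-point half-log series topping at 100 uM.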

[8] = read-out: NAD(P)H dehydrogenase [quinone] 1 (NQO1), NQO1 (gene 1728); assay: LTEA_HepaRG_NQO1: Life Technologies and Expression Analysis (LTEA) Assay for NAD(P)H dehydrogenase [quinone] 1 (NQO1) using HepaRG (AID 2283526)
Method in brief: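 In this assay, gene expression is read by qRT-PCR after 48 h exposure of HepaRG cells to eight concentrations (max 100 uM, half-log) in 0.5% DMSO. Each chemical runs in duplicate, and activity is scored relative to vehicle.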

[9] = read-out: Nuclear factor erythroid 2-related factor 2 (Homo sapiens) (UniProt Q16236); assay: LTEA_HepaRG_NFE2L2: Life Technologies and Expression Analysis (LTEA) Assay for Nuclear factor erythroid 2-related factor 2 (NFE2L2) Transcription Factor using HepaRG (AID 2283527)
Method in brief: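 NFE2L2 transcript level was read by qRT-PCR (housekeeping ACTB/GAPDH/POLR2A normalisation) after 48 h chemical treatment of HepaRG in serum-free induction medium. Duplicate 8-point half-log curves, top 100 uM, 0.5% DMSO vehicle; up- or down-regulation fitted against vehicle.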

[10] = read-out: succinate dehydrogenase complex iron sulfur subunit B (SDHB), SDHB (gene 6390); assay: LTEA_HepaRG_SDHB: Life Technologies and Expression Analysis (LTEA) Assay for succinate dehydrogenase complex iron sulfur subunit B (SDHB) using HepaRG (AID 2283528)
Method in brief: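 HepaRG cells (~100,000/well, plated 48 h) exposed in duplicate for 48 h in serum-free induction medium to 8-point half-log series from 100 uM in 0.5% DMSO; mRNA by qRT-PCR normalised to ACTB, GAPDH, POLR2A; bidirectional fit versus DMSO.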

[11] = read-out: Signal transducer and activator of transcription 3 (Homo sapiens) (UniProt P40763); assay: LTEA_HepaRG_STAT3: Life Technologies and Expression Analysis (LTEA) Assay for Signal transducer and activator of transcription (STAT3) using HepaRG (AID 2283529)
Method in brief: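 STAT3 transcript quantified by qRT-PCR against three housekeeping genes (ACTB, GAPDH, POLR2A), fitted both directions relative to DMSO. HepaRG cultures exposed 48 h to eight half-log concentrations, top 100 uM, 0.5% DMSO, serum-free induction medium.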

[12] = read-out: solute carrier (SLCO1B1), SLCO1B1 (gene 10599); assay: LTEA_HepaRG_SLCO1B1: Life Technologies and Expression Analysis (LTEA) Assay for solute carrier (SLCO1B1) using HepaRG (AID 2283530)
Method in brief: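 Differentiated human HepaRG cells, plated 48 h, switched to serum-free induction medium and exposed in duplicate for 48 h to 8 half-log concentrations (top 100 uM) in 0.5% DMSO. SLCO1B1 mRNA by TaqMan qRT-PCR, normalized to ACTB/GAPDH/POLR2A.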

[13] = read-out: sulfotransferase 2A1 (SULT2A1), SULT2A1 (gene 6822); assay: LTEA_HepaRG_SULT2A1: Life Technologies and Expression Analysis (LTEA) Assay for sulfotransferase 2A1 (SULT2A1) using HepaRG (AID 2283531)
Method in brief: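 Differentiated human HepaRG cells in serum-free induction medium were exposed for 48 h to eight half-log concentrations (top 100 uM, 0.5% DMSO). SULT2A1 mRNA was measured by qRT-PCR, normalized to ACTB, GAPDH and POLR2A, and fitted bidirectionally against DMSO.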

[14] = read-out: Transforming Growth Factor (TGFA), TGFA (gene 7039); assay: LTEA_HepaRG_TGFA: Life Technologies and Expression Analysis (LTEA) Assay for Transforming Growth Factor (TGFA) using HepaRG (AID 2283532)
Method in brief: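 TGFA transcript quantified by qRT-PCR (Fluidigm arrays) against three housekeeping genes, after 48 hours chemical treatment of HepaRG cells. Top concentration 100 uM with half-log dilutions, 8 points, duplicates, 0.5% DMSO.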

[15] = read-out: Transforming Growth Factor (TGFB1), TGFB1 (gene 7040); assay: LTEA_HepaRG_TGFB1: Life Technologies and Expression Analysis (LTEA) Assay for Transforming Growth Factor (TGFB1) Transporter using HepaRG (AID 2283533)
Method in brief: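 Differentiated human HepaRG cells in serum-free induction medium were exposed in duplicate for 48 h to eight concentrations (top 100 uM, half-log steps, 0.5% DMSO). TGFB1 mRNA was quantified by qRT-PCR, normalized to ACTB, GAPDH, POLR2A, and fitted bidirectionally against DMSO.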

TIMP1, TIMP1 (gene 7076) = assay: LTEA_HepaRG_TIMP1: Life Technologies and Expression Analysis (LTEA) Assay for TIMP1 using HepaRG (AID 2283534);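 also: TaqMan qRT-PCR signal normalized to ACTB GAPDH and POLR2A housekeeping genes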
Method in brief: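 Differentiated human HepaRG cells in serum-free induction medium were exposed 48 h to chemicals (8 half-log concentrations, top 100 uM, 0.5% DMSO). TIMP1 mRNA was quantified by TaqMan qRT-PCR, normalized to ACTB/GAPDH/POLR2A; bidirectional fit versus DMSO.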

[16] = read-out: Tumor necrosis factor receptor 1 (TNFRSF1A), TNFRSF1A (gene 7132); assay: LTEA_HepaRG_TNFRSF1A: Life Technologies and Expression Analysis (LTEA) Assay for Tumor necrosis factor receptor 1 (TNFRSF1A) using HepaRG (AID 2283535)
Method in brief: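 Differentiated human HepaRG cells were exposed in duplicate for 48 h in serum-free induction medium to eight concentrations (top 100 uM, half-log steps, 0.5% DMSO). TNFRSF1A mRNA was quantified by qRT-PCR, normalized to ACTB, GAPDH and POLR2A, then fitted bidirectionally against DMSO.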

[17] = read-out: Thyroid Hormone Responsive (THRSP), THRSP (gene 7069); assay: LTEA_HepaRG_THRSP: Life Technologies and Expression Analysis (LTEA) Assay for Thyroid Hormone Responsive (THRSP) using HepaRG (AID 2283536)
Method in brief: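 THRSP transcript quantified by Fluidigm qRT-PCR against three housekeeping genes after 48 h chemical exposure of HepaRG cells in serum-free induction medium; eight-point half-log series, top 100 uM, 0.5% DMSO vehicle, duplicate wells.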

[18] = read-out: Cellular tumor antigen p53 (Homo sapiens) (UniProt P04637); assay: LTEA_HepaRG_TP53: Life Technologies and Expression Analysis (LTEA) Assay for Tumor Protein P53 (TP53) using HepaRG (AID 2283537)
Method in brief: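 Differentiated HepaRG cells in serum-free induction medium exposed 48 h in duplicate to 8 half-log concentrations, top 100 uM, 0.5% DMSO. TP53 mRNA by TaqMan qRT-PCR (Fluidigm), normalized to ACTB, GAPDH, POLR2A; fitted bidirectionally versus DMSO.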

[19] = read-out: UDP glucuronosyltransferase (UGT1A1), UGT1A1 (gene 54658); assay: LTEA_HepaRG_UGT1A1: Life Technologies and Expression Analysis (LTEA) Assay for UDP glucuronosyltransferase (UGT1A1) using HepaRG (AID 2283538)
Method in brief: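 mRNA induction or loss of UGT1A1, by TaqMan qRT-PCR, in duplicate HepaRG wells after 48 h exposure to half-log dilutions topping at 100 uM; DMSO (0.5%) served as baseline.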

Measured: AC50

Chain of Nuclear factor erythroid 2-related factor 2 (Homo sapiens) (Q16236 whole entry, looked up): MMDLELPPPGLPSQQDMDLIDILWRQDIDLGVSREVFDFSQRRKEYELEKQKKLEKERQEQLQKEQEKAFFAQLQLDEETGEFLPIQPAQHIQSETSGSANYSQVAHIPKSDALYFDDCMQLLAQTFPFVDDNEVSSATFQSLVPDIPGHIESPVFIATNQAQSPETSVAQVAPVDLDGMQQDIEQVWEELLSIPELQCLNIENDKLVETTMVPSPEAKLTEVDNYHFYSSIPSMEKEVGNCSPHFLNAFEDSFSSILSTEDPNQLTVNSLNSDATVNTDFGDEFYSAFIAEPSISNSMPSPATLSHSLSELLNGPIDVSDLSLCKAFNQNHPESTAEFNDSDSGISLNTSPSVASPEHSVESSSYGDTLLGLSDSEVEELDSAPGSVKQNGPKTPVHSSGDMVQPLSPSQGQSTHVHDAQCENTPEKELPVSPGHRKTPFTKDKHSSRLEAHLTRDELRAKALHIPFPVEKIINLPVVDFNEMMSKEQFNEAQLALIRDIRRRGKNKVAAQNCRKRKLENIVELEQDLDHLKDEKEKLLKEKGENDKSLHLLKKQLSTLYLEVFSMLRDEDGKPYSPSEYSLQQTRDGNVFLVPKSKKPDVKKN
Chain of Cellular tumor antigen p53 (Homo sapiens) (P04637 whole entry, looked up): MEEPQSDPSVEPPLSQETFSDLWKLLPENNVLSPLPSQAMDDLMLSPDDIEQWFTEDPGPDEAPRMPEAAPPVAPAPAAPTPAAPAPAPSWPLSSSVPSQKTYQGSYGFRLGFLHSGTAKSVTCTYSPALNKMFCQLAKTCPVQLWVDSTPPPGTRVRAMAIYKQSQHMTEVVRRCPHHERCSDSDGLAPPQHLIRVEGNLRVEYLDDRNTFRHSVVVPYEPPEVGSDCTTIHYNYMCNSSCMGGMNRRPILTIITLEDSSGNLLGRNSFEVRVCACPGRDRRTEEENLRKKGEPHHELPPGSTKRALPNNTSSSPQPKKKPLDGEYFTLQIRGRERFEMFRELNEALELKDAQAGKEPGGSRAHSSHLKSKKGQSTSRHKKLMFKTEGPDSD
Chain of Nuclear factor NF-kappa-B p105 subunit (Homo sapiens) (P19838 whole entry, looked up): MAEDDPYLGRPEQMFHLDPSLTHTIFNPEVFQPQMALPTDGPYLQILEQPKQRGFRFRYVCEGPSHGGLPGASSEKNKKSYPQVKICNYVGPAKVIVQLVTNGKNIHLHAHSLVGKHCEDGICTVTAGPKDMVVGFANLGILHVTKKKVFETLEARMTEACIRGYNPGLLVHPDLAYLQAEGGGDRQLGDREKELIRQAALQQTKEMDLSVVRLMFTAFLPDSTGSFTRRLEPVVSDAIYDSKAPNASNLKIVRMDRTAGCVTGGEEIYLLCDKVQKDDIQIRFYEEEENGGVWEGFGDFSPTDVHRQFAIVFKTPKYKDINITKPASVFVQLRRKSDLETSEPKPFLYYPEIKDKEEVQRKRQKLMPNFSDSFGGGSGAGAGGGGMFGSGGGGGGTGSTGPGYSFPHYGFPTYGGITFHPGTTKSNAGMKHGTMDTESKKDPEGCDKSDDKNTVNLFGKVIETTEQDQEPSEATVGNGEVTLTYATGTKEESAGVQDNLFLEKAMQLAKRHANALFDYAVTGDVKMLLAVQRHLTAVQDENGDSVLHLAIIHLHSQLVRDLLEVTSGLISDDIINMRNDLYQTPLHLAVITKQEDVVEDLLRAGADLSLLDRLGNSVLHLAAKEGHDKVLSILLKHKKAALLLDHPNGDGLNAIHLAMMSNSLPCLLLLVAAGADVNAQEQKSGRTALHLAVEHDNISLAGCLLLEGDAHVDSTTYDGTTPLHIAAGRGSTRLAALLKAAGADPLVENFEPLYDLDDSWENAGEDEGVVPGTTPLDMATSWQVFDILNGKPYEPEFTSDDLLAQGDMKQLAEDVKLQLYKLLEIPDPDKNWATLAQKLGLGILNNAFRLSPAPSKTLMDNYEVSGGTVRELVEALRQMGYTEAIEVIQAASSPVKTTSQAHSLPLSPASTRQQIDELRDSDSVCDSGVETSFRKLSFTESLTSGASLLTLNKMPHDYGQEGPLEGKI
Chain of Signal transducer and activator of transcription 3 (Homo sapiens) (P40763 whole entry, looked up): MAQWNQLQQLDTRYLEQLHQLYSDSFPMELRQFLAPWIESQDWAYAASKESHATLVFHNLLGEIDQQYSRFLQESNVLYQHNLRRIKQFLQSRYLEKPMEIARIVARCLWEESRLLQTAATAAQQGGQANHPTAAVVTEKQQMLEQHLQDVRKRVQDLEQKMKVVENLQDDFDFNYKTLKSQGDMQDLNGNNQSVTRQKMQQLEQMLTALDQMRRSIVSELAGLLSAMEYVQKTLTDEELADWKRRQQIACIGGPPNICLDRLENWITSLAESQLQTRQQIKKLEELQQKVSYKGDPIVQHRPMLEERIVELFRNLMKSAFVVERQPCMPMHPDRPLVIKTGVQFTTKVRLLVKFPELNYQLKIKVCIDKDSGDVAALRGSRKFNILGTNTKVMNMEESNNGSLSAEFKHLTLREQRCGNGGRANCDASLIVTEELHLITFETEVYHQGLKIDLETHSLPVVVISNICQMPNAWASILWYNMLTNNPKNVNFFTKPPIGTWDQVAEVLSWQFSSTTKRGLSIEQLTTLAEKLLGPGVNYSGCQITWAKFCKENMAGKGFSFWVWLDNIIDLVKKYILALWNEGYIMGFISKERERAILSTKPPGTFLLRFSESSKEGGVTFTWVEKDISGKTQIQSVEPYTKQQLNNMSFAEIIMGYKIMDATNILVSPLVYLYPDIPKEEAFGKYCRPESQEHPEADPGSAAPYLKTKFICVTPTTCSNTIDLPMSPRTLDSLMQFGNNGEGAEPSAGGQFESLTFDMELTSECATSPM

CC(C)N1C(=O)c2ccccc2NS1(=O)=O
inactive: [1] | [2] | [3] | [4] | [5] | [6] | [7] | [8] | [9] | [10] | [11] | [12] | [13] | [14] | [15] | TIMP1, TIMP1 (gene 7076) | [16] | [17] | [18]

COP(=O)(OC)O/C(C)=C/C(=O)N(C)C
inactive: [1] | [2] | [3] | [4] | [5] | [6] | [7] | [8] | [9] | [10] | [11] | [12] | [13] | [14] | [15] | [16] | [17] | [18]

O=c1n(Cl)c(=O)n(Cl)c(=O)n1Cl
inactive: [1] | [2] | [3] | [4] | [5] | [6] | [7] | [8] | [9] | [10] | [11] | [12] | [13] | [14] | [15] | [16] | [17] | [18]

CCOP(=S)(OCC)Oc1nc(Cl)n(C(C)C)n1
inactive: [1] | [2] | [3] | [4] | [5] | [8] | [9] | [10] | [11] | [12] | [13] | [14] | [15] | [16] | [18]
active: [6] 12.2 µM | [7] 1.82 µM | [17] 26.1 µM

CNC(=O)N(C)c1nnc(C(C)(C)C)s1
inactive: [1] | [2] | [3] | [4] | [5] | [6] | [7] | [8] | [9] | [10] | [11] | [12] | [13] | [14] | [15] | TIMP1, TIMP1 (gene 7076) | [16] | [17] | [18] | [19]

CCOc1nc(C(Cl)(Cl)Cl)ns1
active: [1] 2.93 µM | [3] 1.72 µM | [4] 0.801 µM | [5] 1.25 µM | [6] 1.34 µM | [7] 0.95 µM | [8] 0.993 µM | [9] 1.12 µM | [11] 50 µM | [12] 1.88 µM | [14] 1.14 µM | [15] 0.687 µM | [17] 1.06 µM | [18] 1.01 µM
inactive: [2] | [10] | [13] | TIMP1, TIMP1 (gene 7076) | [16] | [19]
